The list is not random: actives were taken first. Their share in the collection is about 7%.
GRIN3A LBD mod – binders of NR3A ligand-binding domain, primary screen, biophysical, differential scanning fluorimetry, uHTS; Glutamate receptor ionotropic, NMDA 3A (GRIN3A) ligand-binding domain; actives 2.5% (n = 340,000); Tm shift relative to glycine control, % at 25 µM; AID 1259313, 2017; NR3A LBD differential scanning fluorimetry, Tm shift; 0% = protein alone, 100% = glycine-bound protein;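 active means melting temperature shift of at least 10% of the positive control shift, at one fixed dose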
ADAM10 inh – human ADAM10 inhibitors, primary screen, biochemical, QFRET, HTS; Disintegrin and metalloproteinase domain-containing protein 10 (Homo sapiens), O14672; recombinant ADAM10, EDANS/DABCYL FRET peptide cleavage, 3 h; inhibition, % at 7 µM; actives 0.62% (n = 370,000);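 active means inhibition above a per-campaign cutoff equal to the mean of compounds falling between control-based bounds plus 3 SD, cut at about 20% in these data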
AHR activator – AHR activators, primary screen, cell-based, luminescence, luciferase reporter, human | AHR-responsive luciferase reporter cells | AID 2796, 2010 | activation, % at 5 µM | actives 2.5% (n = 320,000) | Aryl hydrocarbon receptor (Homo sapiens), P35869; in the data active means activation above about 47%
ADAM17 inh – ADAM17 inhibitors, primary screen, biochemical, QFRET; Disintegrin and metalloproteinase domain-containing protein 17 (Homo sapiens), P78536; recombinant ADAM17, EDANS/DABCYL FRET peptide cleavage; inhibition, % at 6.95 µM; actives 0.83% (n = 370,000);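 active means inhibition above the mean of compounds lying between control limits plus 3 SD, set per campaign, cut at about 8.5% in these data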
rCAG binder – binders of r(CAG) RNA repeats, primary screen, biochemical, fluorescence. r(CAG) RNA repeat, TO-PRO-1 dye displacement fluorescence. inhibition, % at 3 µM. actives 1.3% (n = 370,000);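 active means inhibition above the plate cutoff, the mean of all test compounds on that plate plus 3 SD, cut at about 35% in these data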;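 further: higher means more dye released from RNA so lower well fluorescence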
KLK7 zymogen act – proKLK7 zymogen activators, primary screen, biochemical, fluorescence intensity | Kallikrein-7 (Homo sapiens), P49862 | purified proKLK7, EDANS-DABCYL substrate fluorescence; 100% is mature enzyme control, 0% vehicle | activation, % at 7 µM | actives 0.9% (n = 370,000);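 active means activation above the mean of all tested compounds plus 3 SD, computed per campaign excluding outliers beyond control limits, cut at about 13% in these data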
Target sequence (P49862 whole entry, looked up): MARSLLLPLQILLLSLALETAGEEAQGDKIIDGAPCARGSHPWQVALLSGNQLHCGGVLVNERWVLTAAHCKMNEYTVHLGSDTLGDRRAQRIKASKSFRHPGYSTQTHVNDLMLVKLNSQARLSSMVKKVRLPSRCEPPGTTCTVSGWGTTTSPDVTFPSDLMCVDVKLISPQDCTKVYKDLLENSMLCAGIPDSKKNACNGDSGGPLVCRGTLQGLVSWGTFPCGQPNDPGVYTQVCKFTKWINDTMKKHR
AHR act cf – AHR activators, confirmation, cell-based, luminescence, luciferase reporter, human. activation, % at 9 µM. human cells, AHR-responsive luciferase reporter. actives 87% (n = 2,300). shares compounds with AHR activator; in the data active means activation above about 49%;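 further: HepG2 hepatoma cells carrying a DRE-driven firefly luciferase reporter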
PXR counter – human PXR activators, counter-screen for AHR activator project, cell-based, luciferase luminescence; shares compounds with AHR activator; actives 88% (n = 2,300); activation, % at 11.6 µM; cell-based PXR reporter; in the data active means activation above about 11%;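 further: human hepatoma DPX-2 cells expressing full-length human PXR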
Target sequence (O75469 whole entry, looked up): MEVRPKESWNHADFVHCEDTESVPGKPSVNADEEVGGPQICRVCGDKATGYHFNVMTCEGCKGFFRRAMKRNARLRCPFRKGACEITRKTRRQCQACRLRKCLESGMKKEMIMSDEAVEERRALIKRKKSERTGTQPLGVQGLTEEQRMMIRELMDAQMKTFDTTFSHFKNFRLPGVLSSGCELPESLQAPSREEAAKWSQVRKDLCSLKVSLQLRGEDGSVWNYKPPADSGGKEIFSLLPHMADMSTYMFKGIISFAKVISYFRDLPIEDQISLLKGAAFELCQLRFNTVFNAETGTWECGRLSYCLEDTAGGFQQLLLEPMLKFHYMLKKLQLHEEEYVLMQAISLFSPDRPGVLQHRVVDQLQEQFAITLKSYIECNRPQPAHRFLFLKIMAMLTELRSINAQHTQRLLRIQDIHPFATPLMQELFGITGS
Large screens that a line does not name were inactive (follow-up assays come after a bar, where shown).

Cn1c(=O)c(-c2ccccc2)nn2c3ccccc3nc12	AHR activator 110 | AHR act cf 131 | PXR counter 19
Cc1ccc(-c2cc(-c3cccs3)[nH]n2)c(O)c1	AHR activator 109 | AHR act cf 118
CC(C)(C)c1ccc(C(=O)Nc2nnc(Cc3c[nH]c4ccccc34)s2)cc1	GRIN3A LBD mod 26, AHR activator 90 | AHR act cf 88 | PXR counter 14
COc1ccc(Nc2nc3cc(C)ccc3cc2C#N)cc1	AHR activator 108 | AHR act cf 94 | PXR counter 15
Cc1ccc(C(=O)N=c2sccn2C)cc1C	AHR activator 194 | AHR act cf 136 | PXR counter 41
CC(=O)Nc1ccc(Nc2ncnc3c2cnn3-c2ccc(C)cc2C)cc1	none
CCN(CC)CCC(c1ccc2c(c1)OCO2)c1c(OC)cc(OC)c2ccc(=O)oc12 (stereo not given)	none
Cc1cc(Br)ccc1NC(=O)c1sc2ncnc(N3CCN(c4ccccn4)CC3)c2c1C	AHR activator 80 | AHR act cf 91 | PXR counter 19
CCCC#C/C(CCC)=C1\c2ccccc2C(=O)N1c1ccccc1	none (no result: GRIN3A LBD mod, AHR activator)
O=C(NCc1ccc(F)c(F)c1)C1CCCN(c2nc3ccccc3o2)C1 (stereo not given)	none (no result: GRIN3A LBD mod, AHR activator)
COc1ccc(N2CCN(C(=O)c3cc4c(-c5ccc(Cl)cc5)nn(C)c4s3)CC2)cc1	AHR activator 90 | AHR act cf 121 | PXR counter 33
CCOC(=O)[C@]12CCCC=C1N(CCC1=CCCCC1)C(=O)[C@H](CC(=O)NCc1ccccc1)C2	none (no result: GRIN3A LBD mod, AHR activator)
C[C@H]1C2CC(OC(=O)Nc3ccc(C#N)cc3)C(C2)[C@H]2CCCCN21 (stereo not given in full)	none (no result: GRIN3A LBD mod, AHR activator)
FC(F)(F)c1ccc(Cn2ccc3ccc(-c4ccc5ccn(Cc6ccc(C(F)(F)F)cc6)c5c4)cc32)cc1	none (no result: GRIN3A LBD mod, AHR activator)
COc1cccc(Nc2nc3ccccc3nc2-n2nc(C)cc2C)c1	none
Nc1nc(-c2cccnc2)nc2sc3c(c12)CCCC3	AHR activator 118 | AHR act cf 90 | PXR counter 72
Cc1cccc(C(=O)N=c2sccn2C)c1[N+](=O)[O-]	AHR activator 99 | AHR act cf 82 | PXR counter 142
COc1ccc(Cl)cc1NC(=S)Nc1cccc(C)c1	none
Cc1ccccc1NC(=O)CN1C(=O)CCSc2ccccc21	none (no result: GRIN3A LBD mod, AHR activator)
Cc1nn(Cc2ccc(F)cc2)c2sc(C(=O)Nc3nccs3)cc12	AHR activator 96 | AHR act cf 109 | PXR counter 38
Cc1cc2c([nH]c3ccccc32)c2c1OC(C)(C)C=C2	GRIN3A LBD mod 16, AHR activator 102 | AHR act cf 119 | PXR counter 72
CCc1cccc(OCC(=O)Nc2c[nH]c(=O)[nH]c2=O)c1	none
O=C(c1ccccc1)N1CN2CN(C(=O)c3ccccc3)CC([N+](=O)[O-])(C2)C1	none
O=C(NCCc1ccccn1)c1c(-c2ccsc2)sc2ccccc12	AHR activator 128 | AHR act cf 92 | PXR counter 161
Cc1cc(NS(=O)(=O)c2ccc(NC(=O)CSc3nnc(-c4cccnc4)n3-c3ccccc3)cc2)nc(C)n1	none (no result: GRIN3A LBD mod, AHR activator)
Cc1nn(Cc2ccccc2Cl)c2sc(C(=O)Nc3nccs3)cc12	AHR activator 102 | AHR act cf 119 | PXR counter 99
CCc1cccc(CC)c1NC(=O)CSc1nc2ccc(N3C(=O)C4C5C=CC(C5)C4C3=O)cc2s1 (stereo not given)	AHR activator 126 | AHR act cf 53 | PXR counter 69
COc1ccc(CC(=O)NNC(=S)Nc2ccccc2)cc1Br	none
COCCCn1nnnc1SCC(=O)Nc1nc2ccccc2s1	AHR activator 112 | AHR act cf 101 | PXR counter 61
CC(=O)c1c(C)[nH]c(C(=O)NCCc2ccccc2)c1C	AHR activator 116 | AHR act cf 70 | PXR counter 79
O=C(COc1ccc(Br)cc1CNCCc1ccccc1)NCc1ccccc1	AHR activator 114 | AHR act cf 90 | PXR counter 44
CC(C)C(=O)c1cn(CC(=O)N2CCCc3ccccc32)c2ccccc12	none
Cc1ccc(CNC(=O)OC(C)(C)C)c(/C=C/S(=O)(=O)NCCc2ccccc2)c1	none (no result: GRIN3A LBD mod, AHR activator)
COc1ccccc1NC(=O)Cn1nnc(-c2ccccc2NC(=O)c2cc3ccccc3oc2=O)n1	none
O=C(CSc1nc2ccccc2s1)NNC(=S)Nc1ccccc1	none
O=C(N/N=C/c1cc2cc3c(cc2nc1Cl)OCCO3)c1ccccc1O	none
Nc1c(-c2ccccc2)cnn1-c1ccccc1	none
CSc1nsc(SCC(=O)Nc2nc3ccccc3s2)n1	AHR activator 80 | AHR act cf 53 | PXR counter 13
COc1cc(NC(=O)C2CCN(c3nnc(-n4cccc4)s3)CC2)cc(OC)c1	none (no result: GRIN3A LBD mod, AHR activator)
COc1ccc(-c2nc3ccccc3s2)cc1O	AHR activator 82 | AHR act cf 76 | PXR counter 11
O=C(Nc1ccc(S(=O)(=O)N2CCOCC2)cc1)c1ccc(S(=O)(=O)N2CCOCC2)cc1	none
COc1ccc(C(=O)N/C(=C\c2cn(C)c3ccccc23)C(=O)OCCN(C)C)cc1	AHR activator 100 | AHR act cf 109 | PXR counter 94
Cc1ccc2c(c1)N(CCCC(=O)N(C)Cc1ccc(F)cc1)C(=O)CO2	none (no result: GRIN3A LBD mod, AHR activator)
NNC(=O)c1[nH]c2ccc(Br)cc2c1-c1ccccc1	none
Cc1nnc(Nc2ccc3c(c2)OCO3)c2ccccc12	AHR activator 84 | AHR act cf 105 | PXR counter 161
CCCN(CCC)CCNC(=O)c1cc2c(=O)n(C)c3ccccc3c2n1C	AHR activator 98 | AHR act cf 91 | PXR counter 42
COc1ccc(CC(=O)Nc2ccc(C)cc2S(=O)(=O)N2CCOCC2)cc1OC	none (no result: GRIN3A LBD mod, AHR activator)
CCN(CC)S(=O)(=O)c1cc(C(=O)N=c2sccn2C)ccc1OC	AHR activator 100 | AHR act cf 87 | PXR counter 125

Screening results from PubChem.
